Anthrax LF prot – Bacillus anthracis LF protease inhibitors, primary screen, biochemical, multiplex microsphere, MLPCN library. actives 0.12% (n = 360,000). AID 588501, 2011. multiplex microsphere protease cleavage assay. inhibition, % at 10 µM; further: plate controls were buffer without enzyme for full effect and enzyme alone for no effect
BoNT-F LC inh – BoNT/F light chain protease inhibitors, primary screen, biochemical, flow cytometry, MLPCN library. actives 0.22% (n = 360,000). Multiplex microsphere protease cleavage assay. inhibition, % at 10 µM. Botulinum neurotoxin type F light chain protease (Clostridium botulinum); in the data active means inhibition above about 35%, passing the limit was not always enough; inconclusive means no clear call, values can overlap the other calls; further: plate controls were buffer without enzyme for full effect and enzyme alone for no effect
BoNT A protease – BoNT/A light chain protease inhibitors, primary screen, biochemical, flow cytometry, MLPCN library. Botulinum neurotoxin type A light chain protease (Clostridium botulinum A str. ATCC 3502). multiplex microsphere protease substrate cleavage. inhibition, % at 10 µM. actives 0.17% (n = 360,000). AID 588499, 2011; further: plate controls were buffer without enzyme for full effect and enzyme alone for no effect
TcdB GH inh – TcdB glycohydrolase inhibitors, primary screen, biochemical, single point, plate reader. inhibition, % at 9.99 µM. actives 0.24% (n = 350,000). TcdB glycohydrolase enzymatic assay. AID 652162, 2013; in the data active means inhibition above about 10%
Bead autofluor – flagged as autofluorescent in microsphere protease counterscreen; actives 3.1% (n = 360,000); fluorescence intensity (concentration not given with the values); compound autofluorescence counterscreen, microsphere flow cytometry; active compounds read high; AID 624483; in the data active means fluorescence intensity above about 16000; inconclusive means no clear call, values can overlap the other calls
Starred values were filed as active, the others as inactive; ? = inconclusive; / = not tested or not shown. The sample as a whole holds a higher share of hits than the screen did. Unless noted, no stated cut-off is given here; in the data, active means inhibition above about 30%; inconclusive means no clear call, values can overlap the other calls; inactive means below that.

SMILES	Anthrax LF prot	BoNT-F LC inh	BoNT A protease	TcdB GH inh	Bead autofluor
COc1ccc(C2=NN(C(=O)c3cccc([N+](=O)[O-])c3)C(c3cccc([N+](=O)[O-])c3)C2)cc1 (stereo unspecified)	0	-2	1	/	19134*
O=C(COC(=O)CC1CCCC1)Nc1ccc(Cl)cn1	-11	0	0	1	2906
COc1nn(C(C)C(=O)N2N=C(C(F)F)CC2(O)C(F)F)cc1[N+](=O)[O-] (stereo unspecified)	3	-1	-1	/	20181*
CCOC(=O)c1cccc(NC(=O)CSc2nc3ccccc3c(=O)n2CCOC)c1	-2	-1	?	/	22521*
CCCC(NS(=O)(=O)c1ccc(Br)cc1)C(=O)O (stereo unspecified)	4	-9	-4	/	25446*
COc1cccc(C(=O)N(Cc2ccccc2)Cc2cc3cc4c(cc3[nH]c2=O)OCCO4)c1	-6	-2	-2	/	20933*
CC(C)C(=O)Nc1ccc2c(c1)C(=O)N(C)[C@H]1CC[C@@H](CC(=O)NCCCN(C)C)O[C@@H]1CO2	/	/	/	-2	/
Cc1ccc(S(=O)(=O)N(C)C[C@@H]2OCCCC[C@@H](C)Oc3ccc(NS(=O)(=O)c4ccccc4)cc3C(=O)N([C@@H](C)CO)C[C@@H]2C)cc1	/	/	/	0	/
COc1ccc(CNC(=O)c2cc(-c3cccs3)on2)cc1	0	4	2	/	15915
Oc1[nH]c2ccccc2c1N=Nc1ccccn1	-5	6	0	0	3632
O=C(C[C@@H]1CC[C@@H]2[C@H](COC[C@@H](O)CN2Cc2ccccc2F)O1)N[C@H]1CCN(Cc2ccccc2)C1	/	/	/	-1	/
Cc1cc(C)c2cc(C#N)c(NCCCNC(=O)CCC(=O)O)nc2c1	-2	2	?	/	21922*
Cc1ccc(OCC(=O)Nc2cccc(-c3nnc(-c4ccccc4)o3)c2)c(C)c1	-3	3	?	/	21189*
C[C@@H]1CN([C@H](C)CO)C(=O)c2cc(C#CC3CCCCC3)cnc2O[C@H]1CN(C)C(=O)C1CCCCC1	/	/	/	0	/
Cc1ccc(O)c(-c2cc(C(F)(F)F)[nH]n2)c1	-2	-9	?	/	21889*
O=C(NCc1ccc(Cl)cc1)C1C2C=CC3(CN(Cc4cccnc4)C(=O)C13)O2 (stereo unspecified)	-3	-10	-6	5	25239*
N#C/C(=C1\CCCN1)c1nc2ccccc2c(=O)[nH]1	-7	-2	-1	/	2929
CC1CCCC(NC(=O)CCn2c(=O)oc3ccccc32)C1C (stereo unspecified)	-4	0	1	/	22573*
CN1C(=O)CC(c2ccco2)Sc2ccccc21 (stereo unspecified)	1	-3	-4	/	21771*
C[C@H]1CN([C@@H](C)CO)C(=O)c2cccc(NS(C)(=O)=O)c2O[C@@H]1CN(C)Cc1ccc2c(c1)OCO2	/	/	/	0	/
C[C@H]1CN([C@@H](C)CO)C(=O)c2cccc(NS(=O)(=O)c3ccc(Cl)cc3)c2O[C@H]1CN(C)Cc1ccc(C(=O)O)cc1	/	/	/	-2	/
C[C@@H]1CN([C@@H](C)CO)C(=O)c2cccc(NC(=O)Nc3ccccc3)c2O[C@H]1CN(C)Cc1ccncc1	/	/	/	0	/
COc1ccc(C(=O)N2CCCc3ccccc32)cc1OC	6	-6	-2	-1	4138
CC(NC(=O)C1CCCC1)c1ccccc1 (stereo unspecified)	-6	17	0	0	3146
COc1ccc(CNC(=O)Cc2cn(C)c3ccccc23)c(OC)c1	-12	-25	-1	28*	3329
SMILES	Anthrax LF prot	BoNT-F LC inh	BoNT A protease	TcdB GH inh	Bead autofluor
C[C@H](CO)N1C[C@H](C)[C@@H](CN(C)Cc2ccc(Oc3ccccc3)cc2)OCc2ccccc2-c2c(n(C)c3ccccc23)C1=O	/	/	/	1	/
Cc1cc(C=C2C(=O)N(C)C(=S)N(C)C2=O)c(C)n1C1CCCC1	38*	27	54*	/	4034
O=C(c1ccccc1F)N1CCN(c2ccc([N+](=O)[O-])c3cccnc23)CC1	4	8	10	12*	4171
Cc1nnc2n(-c3ccccc3)c(=O)c3c4c(sc3n12)CC(C)CC4 (stereo unspecified)	3	2	3	/	18626*
CCc1cccc(C)c1NC(=O)c1cccnc1	31*	?	5	0	3027
CC1(C)N=C(N)NC(Nc2ccc(Br)cc2)=N1	-2	-3	-2	/	23628*
O=C(CNS(=O)(=O)c1ccccc1)OCC(=O)c1ccc(OC(=O)c2ccccc2)cc1	0	7	?	/	21032*
CN(C)c1ccc(NC(=O)/C=C/c2c(Cl)cccc2Cl)cc1	0	-16	0	13*	2665
C[C@H](CO)N1C[C@H](C)[C@@H](CN(C)Cc2ccc3c(c2)OCO3)Oc2ccc(NC(=O)CCN3CCOCC3)cc2CC1=O	/	/	/	-1	/
CCNC(=O)Nc1ccc2c(c1)C(=O)N(C)[C@@H]1CC[C@H](CC(=O)NCCOC)O[C@@H]1CO2	/	/	/	1	/
C[C@@H]1CN([C@H](C)CO)C(=O)c2cccc(NC(=O)c3ccncc3)c2O[C@@H]1CN(C)S(=O)(=O)c1cccs1	/	/	/	-17	/
CCn1c(SCC(=O)NNC(=O)c2ccccc2)nnc1-c1ccncc1	-3	-3	?	-3	22311*
CCCNC(=O)C1CN(S(=O)(=O)c2ccccc2)CCN1S(=O)(=O)c1ccccc1 (stereo unspecified)	-3	-4	0	/	7050
O=C(c1cc(-c2cccs2)on1)N1CCN(c2ccccc2)CC1	2	-2	-1	1	8264
FC(F)(F)c1cc(Oc2ccc(Cl)cc2)nc(-c2ccccn2)n1	-2	-8	-3	/	23289*
CC1(C)SC(=S)N(Cc2ccc3c(c2)OCO3)C1N(O)C(=O)NC1CCCCC1 (stereo unspecified)	-11	-32	-3	/	?
CCCn1c(CN(C)Cc2ccccc2)nc2c1c(=O)n(C)c(=O)n2C	-1	-21	-1	/	4573
CCOC(=O)Cc1csc(NC(=O)COc2ccccc2)n1	-2	-3	-2	/	22960*
C[C@@H]1CCCCO[C@@H](CN(C)S(=O)(=O)c2cccs2)[C@@H](C)CN([C@@H](C)CO)C(=O)c2cc(NC(=O)Nc3ccc(C(F)(F)F)cc3)ccc2O1	/	/	/	-3	/
O=C(CSc1nnc(-c2ccc(S(=O)(=O)N3CCCC3)cc2)o1)NCc1ccco1	1	3	2	/	21711*
CCCCn1c(O)c(C(C)=NCc2ccc(F)cc2)c(=O)[nH]c1=O	-1	-4	-1	/	23819*
COC(=O)c1ccc(/C=C/C(=O)c2ccc(OC)cc2)cc1	0	1	0	/	22281*
CC1(C)Cc2nc3sc4c(OCc5ccccc5)ncnc4c3cc2CO1	3	5	0	/	3680
CC1Cc2ccccc2N1C(=O)CSc1nnc(-c2ccc(S(=O)(=O)N3CCOCC3)cc2)n1C (stereo unspecified)	0	-3	0	/	2400
CCOC(=O)Cc1csc(NC(=O)NC2(C(F)(F)F)Oc3ccc(Cl)cc3O2)n1 (stereo unspecified)	-1	-14	0	/	2650
Cn1cnc(S(=O)(=O)N2C[C@@H](O)COC[C@H]3O[C@@H](CC(=O)NCc4cc(F)cc(F)c4)CC[C@@H]32)c1	/	/	/	0	/
C=CCn1c(SCC)nc2sc3c(c2c1=O)CCc1ccccc1-3	-1	-5	-2	/	17250*
Cc1ccc(CNC(=O)C2CC(=O)OC23CCCC3)c(C)c1 (stereo unspecified)	-3	2	0	/	16440*
